Measurements: PubChem BioAssay

Experiment: change in splice reporter luminescence, either direction, cell-based, HEK293, spliceosome inhibition project, primary screen (AID 1101);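 note: HEK293 cells carrying a splicing-competent luciferase reporter gene; test concentration not given here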
Conditions: HEK293 splicing luciferase reporter, 24 h, higher = more signal, called active from +8 up or from −8 down

z-score, inactive:
CCOC(=O)C[C@H]1[C@H](OC(=O)c2ccc(-c3ccccc3)cc2)[C@@H](NC(=O)c2ccccc2)c2cc(OCCCO)ccc2N1C(=O)c1ccc2ccccc2n1 0.00513
O=c1cccc(-c2ccccc2Cl)o1 0.477
C=CCC(OC(C)=O)[C@@H]1[C@@H](N(Cc2cc3ccccc3o2)C(=O)Cc2ccc(OC)cc2)c2cc(OCCCO)ccc2N1C(=O)c1ccc2ccccc2c1 (some centres not stated) -0.564
CS(=O)(=O)CCOC(=O)C1=CC(CCCO)=CC(c2ccc(CN3CCCC3)cc2)N(Cc2cccc(OC(F)(F)F)c2)C=C1C(=O)OCCS(C)(=O)=O (configuration not stated) 0.0999
O=C1[C@@]23C=C(Br)[C@H](C[C@@H]2COC3)[C@]12CO2 1.91
O=C(CS)NCCCCCNC(=O)[C@H]1C[C@H]2C(=O)NCC(=O)N2[C@H]1c1ccc(O)cc1 -1.35
CC(c1ccccc1)C(O)C1C=CC2C(=O)N(c3ccccc3)C(=O)C2N1Nc1ccccc1 (configuration not stated) -0.716
COC(=O)c1c(CC[C@@H](CO)NC(=O)NCCc2c[nH]c3ccccc23)oc(C(=O)Cc2ccccc2)c1C(=O)OC -0.251
O=C(O)[C@H]1C[C@H]2C(=O)N3CCC[C@H]3C(=O)N2[C@H]1c1ccc(O)cc1 0.127
Cc1c(NC(=O)/C(C#N)=C/c2cccc([N+](=O)[O-])c2)c(=O)n(-c2ccccc2)n1C -0.911
CCOC(=O)C1=CCC(c2ccc(F)cc2)N(S(=O)(=O)c2ccc(C)cc2)C1 (configuration not stated) 0.0136
COC(=O)C(CC#Cc1ccc2c(c1)[C@]1(C(=O)N2)[C@H](c2ccc(O)cc2)N2[C@H](c3ccccc3)[C@H](c3ccccc3)OC(=O)[C@H]2[C@@H]1C(=O)N1CCN(c2ncccn2)CC1)C(=O)OC -0.84
O=C1O[C@H](c2ccccc2)[C@H](c2ccccc2)N2[C@H]1[C@@H](C(=O)NC[C@H](O)c1ccccc1)[C@]1(C(=O)Nc3ccccc31)[C@H]2c1ccc(O)cc1 -0.4
COCCOC(=O)N1C(=O)[C@@]2(c3cc(C#Cc4ccc(OC)cc4)ccc31)[C@H](c1ccc(O)cc1)N1[C@H](c3ccccc3)[C@H](c3ccccc3)OC(=O)[C@H]1[C@@H]2C(=O)Nc1nc2ccccc2s1 -0.0561
CC(C)=CCCC(C)=CC(O)C1C=CC2C(=O)N(c3ccccc3)C(=O)C2N1Nc1ccc(C(C)C)cc1 (configuration not stated) 0.433
O=C(O)[C@H](Cc1ccccc1)n1cc(-c2ccccc2)nn1 -0.544
COC(=O)C(CC#Cc1ccc2c(c1)[C@]1(C(=O)N2)[C@H](c2ccccc2OCCO)N2[C@H](c3ccccc3)[C@H](c3ccccc3)OC(=O)[C@H]2[C@@H]1C(N)=O)C(=O)OC -3.57
[N-]=[N+]=Nc1ccccc1C[C@]1(C(=O)NCC(O)CO)N=C(c2ccc(OCCCO)cc2)O[C@H]1c1ccccc1 (some centres not stated) -0.29
Cc1ccc([C@H]2C(C(=O)O)=CCN2S(=O)(=O)c2ccc(C)cc2)cc1 0.0638
[N-]=[N+]=Nc1ccccc1C[C@]1(C(=O)NCc2ccccc2)N=C(c2ccc(OCCCO)cc2)O[C@H]1c1ccccc1N=[N+]=[N-] 0.716
CC(=O)NCCCC[C@@H]1NC(=O)[C@H]2C[C@@H](C(=O)O)[C@@H](c3ccc(O)cc3)N2C1=O -0.177
COCCOC(=O)N1C(=O)[C@@]2(c3cc(C#CC4(O)CCCCCC4)ccc31)[C@H](C(=O)Nc1nc3ccccc3s1)[C@H]1C(=O)O[C@H](c3ccccc3)[C@H](c3ccccc3)N1[C@@H]2c1ccccc1OCCO -0.616
COCC(=C=CC[C@H](O)c1cccc(OCCO)c1)C[C@H](O)c1cc(Cl)cc(Cl)c1O 0.102
[N-]=[N+]=Nc1ccccc1[C@H]1OC(c2ccc(OCCCO)cc2)=N[C@@]1(Cc1ccccc1)C(=O)N1CCOCC1 0.439
CCCCC(O)C1C=CC2C(=O)N(C)C(=O)C2N1N1CCCCC1 (configuration not stated) 0.871
COc1ccc(NC(=O)O[C@H]2[C@H](OC(=O)c3cc4ccccc4[nH]3)[C@@H](OC(=O)c3cc4ccccc4[nH]3)[C@@H](OC)O[C@@H]2CO)cc1 -1.07
CN1C(=O)C2C=CC(C(O)c3c(F)cccc3Cl)N(NC(=O)OC(C)(C)C)C2C1=O (configuration not stated) 1.7
